From the supplement of paper PMC6555819

Experiments:
Experiment in all cases: PBM binding z-score (relative to random genomic background probes); higher = stronger binding; sequences stand for … in GC…GCGATTGACAGCGTAGAATGAAGG
[1] = tested on: RARb homodimer (NR concentration 270 nM)
Method in brief: (§1)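 Custom Agilent 4×180K protein-binding microarrays carried double-stranded probes. Their 34-nt variable regions held direct-repeat seeds, single-nucleotide variants, half-site ablations and random human genomic background sequences. Arrays were incubated 1 h with ligand-free nuclear receptor dimers in PBS pH 7.4, 2% milk, 0.02% Triton X-100, 1 mM DTT, 0.2 mg/mL BSA and 0.4 mg/ml salmon testes DNA. Antibodies against each partner (one per run) detected binding, and scanned fluorescence was regression-normalized. Binding z-scores use random background probes as reference.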

[2] = tested on: RARg:RXRa (NR concentration 270 nM, RXRa partner concentration 90 nM)
Method in brief: as §1

[3] = tested on: RARg homodimer (NR concentration 270 nM)
Method in brief: as §1

[4] = tested on: RXRa DBDmut IVT, anti-RXR (DBD mutation: RXRa K156A/R161A, NR concentration 90 nM)
Method in brief: as §1

[5] = tested on: RXRa homodimer (NR concentration 180 nM)
Method in brief: as §1

[6] = tested on: THRa:RXRa (NR concentration 90 nM, RXRa partner concentration 90 nM)
Method in brief: as §1

[7] = tested on: THRa homodimer (NR concentration 90 nM)
Method in brief: as §1

[8] = tested on: VDR homodimer (NR concentration 270 nM)
Method in brief: as §1

Sequence | PBM binding z-score [1] | PBM binding z-score [2] | PBM binding z-score [3] | PBM binding z-score [4] | PBM binding z-score [5] | PBM binding z-score [6] | PBM binding z-score [7] | PBM binding z-score [8]
AGTCAAAGTTCAACTAGGTAACGTAAGATATGCT | 3.9 | 5.82 | 6.57 | 4.34 | 4.89 | 3 | 0.196 | 4.09
TCTAGCAGGCCAGAGGGTCACGCAAGAGGTACGG | 3.37 | 3.78 | 3.41 | -0.273 | 4.06 | 2.33 | -0.0703 | 0.674
CGAACTAGGTCATTGACAGGAAAGTGAATAGTAA | 2.15 | 3.65 | 3.62 | 2.19 | 2.61 | 2.27 | 0.512 | 0.797
CTACCAAGGTGAACAAGGTAGTTGATTACTATTC | 0.762 | 0.87 | 0.957 | 0.172 | 0.815 | 1.75 | 0.665 | -0.336
GCTTACGGGTCAAGGGTTATAGCATGAATAGAAT | 3.07 | 5.54 | 4.39 | 1.86 | 7.3 | 3.14 | 0.219 | 0.975
TCTATTAGTTGAAGGGCAACCCACGAGTCCGTTT | 1.55 | 0.894 | 0.882 | 1.69 | 0.809 | 0.474 | 0.28 | 1.81
ATCGAAAGGTCGAAGGTGAGTATACCCACCCGAA | 2.51 | 4.29 | 3.81 | 0.771 | 5.16 | 2.27 | -0.0349 | 0.804
